Assay [1] has as its system Wnt5a (protein binding on small-molecule microarray). The assay is described as follows: small molecules binding Wnt5a protein – biophysical, small-molecule microarray, 635/667 nm fluorescence, primary screen (AID 1142).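 Further: fluorescence read at 667 nm with signal to noise per printed feature.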 The note with it: 635 nm fluorescence, higher = more signal.
Assay [2] in a line: ATP-based viability of Huh7 replicon cells – cell-based, CellTiter-Glo luminescence, basal, 48 h, cytotoxicity control for HCV replication inhibitor project, primary screen (AID 1143).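 Further: Huh7 hepatoma cells carrying a hepatitis C replication reporter with no stimulus; test concentration not given here.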 The note with it: higher = more signal, called active from +8 up or from −8 down.
Assay [3] is described as follows: Pseudomonas biofilm growth suppression – PAO1 strain, BacTiter-Glo luminescence, LB-PBS, primary screen (AID 1144). The settings on record: P. aeruginosa PAO1 biofilm, 12 h, higher = more signal.
Assay [4] is described as follows: basal CRE-LacZ reporter activity in PC12 – cell-based, unstimulated, primary screen (AID 1145). The note with it: no forskolin, luminescence, 4.5 h, higher = more signal, called active from +8 up or from −8 down.
Assay [5] is described as follows: forskolin-driven CRE-LacZ activity in PC12 – cell-based, CRE-LacZ reporter, forskolin-stimulated, primary screen (AID 1146).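 Further: PC12 cells with 6xCRE LacZ reporter stimulated by forskolin 10 µM; beta-galactosidase reporter signal reflecting CREB driven transcription.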 The settings on record: luminescence, 4.5 h, higher = more signal, called active from +8 up or from −8 down.
Assay [6] addresses Streptavidin (Streptomyces avidinii) (UniProt P22629). Briefly: compounds binding control protein streptavidin – biophysical, small-molecule microarray, 635/667 nm fluorescence, artefact control for SMM compound annotation, primary screen (AID 1147).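 Further: signal reflects streptavidin binding to arrayed compounds as a control protein.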 The settings on record: higher = more signal.
A short description of assay [7]: probe aInhba binding on compound microarray – biochemical, small-molecule microarray, 635/667 nm fluorescence, primary screen (AID 1148).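 Further: score merges 667nm spot fluorescence with signal-to-noise for antibody binding to printed compounds.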 The note with it: higher = more signal.
In assay [8] the target is Torsin-1A (Homo sapiens) (UniProt O14656). The assay is described as follows: TOR1A wild-type binding on microarray – cell lysate, small-molecule microarray, lysate, 635/667 nm, primary screen (AID 1149). The note with it: COS7 hTOR1A-WT lysate, 635 nm fluorescence, higher = more signal.
For assay [9] the target is unchanged. Briefly: torsin A mutant lysate binding on microarrays – cell lysate, small-molecule microarray, COS7 lysate, 635/667 nm fluorescence, primary screen (AID 1150).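 Further: score pools 667 nm emission and signal to noise measuring lysate protein binding.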 The note with it: COS7 hTOR1A mutant lysate, 635 nm fluorescence, higher = more signal.
Assay [10] relates to Sonic hedgehog protein (Shh). The assay is described as follows: Sonic hedgehog microarray binding compounds – biochemical, small-molecule microarray, 635/667 nm fluorescence, primary screen (AID 1151).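 Further: Shh protein binding to compounds spotted on small-molecule microarray slides; score combines spot fluorescence intensity with signal-to-noise across triplicate slides.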 The note with it: 635 nm fluorescence, higher = more signal.

The structures appear in SMILES notation. Calls of active or inactive are those of the source. Unless noted, how the calls were made is not given here.

Torsin-1A (Homo sapiens), sequence (O14656 whole entry, looked up): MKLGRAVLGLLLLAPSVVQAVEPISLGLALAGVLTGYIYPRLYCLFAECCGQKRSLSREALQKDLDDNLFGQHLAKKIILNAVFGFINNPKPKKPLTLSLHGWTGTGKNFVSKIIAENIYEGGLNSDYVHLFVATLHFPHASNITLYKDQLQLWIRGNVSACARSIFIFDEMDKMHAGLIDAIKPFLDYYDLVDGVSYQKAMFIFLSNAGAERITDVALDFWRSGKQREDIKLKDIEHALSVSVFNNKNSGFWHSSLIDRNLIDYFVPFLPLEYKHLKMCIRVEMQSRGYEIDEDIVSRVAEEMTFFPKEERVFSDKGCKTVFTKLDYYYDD
Streptavidin (Streptomyces avidinii), sequence (P22629 whole entry, looked up): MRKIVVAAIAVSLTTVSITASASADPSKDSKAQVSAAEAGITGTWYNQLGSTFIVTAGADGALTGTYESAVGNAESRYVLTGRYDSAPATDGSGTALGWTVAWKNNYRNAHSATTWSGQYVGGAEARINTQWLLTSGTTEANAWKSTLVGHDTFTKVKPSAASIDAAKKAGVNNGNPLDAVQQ

In the case of `[N-]=[N+]=NCc1ccccc1[C@H]1OC(c2ccc(OCCCO)cc2)=N[C@@]1(Cc1ccccc1)C(=O)NCc1ccccc1`, the composite z-score in assay [1] was 0.348; in [6], 1.15; in assay [7], -0.466; in assay [8], 0.247; in assay [9] it was 0.714; in [10] it was 0.144. Besides, the z-score is -3.57 (inactive) in [2], -0.862 (inactive) in assay [3], -0.0108 (inactive) in [4] and -0.157 (inactive) in assay [5].
Consider `CCC(CC)C(O)C1C=CC2C(=O)N(C)C(=O)C2N1Nc1ccccc1` (stereo not given), for which the composite z-score in assay [1] is 0.334; in [6] it was 1.48; in assay [7], 0.288; in [8], 0.551; in [9], 0.235; in [10], -0.09. The z-score in assay [2] was 0.667 (inactive); in [3], -0.625 (inactive); in assay [4], 0.822 (inactive); in assay [5], -0.214 (inactive).
In the case of `CC[C@@H]1C=C(C(=O)O)[C@H](c2ccco2)N1S(=O)(=O)c1ccc(C)cc1`, the composite z-score in [1] was -0.291; in assay [6] it was 0.402; in assay [7], 0.0228; in assay [8] it was -0.282; in assay [9] it was 0.222; in [10], 0.374. Moreover, the z-score in assay [2] is 0.433 (inactive); in assay [3] it was -0.187 (inactive); in [4] it was -0.518 (inactive); in assay [5], 1.1 (inactive).
Regarding `O=C1NCC(=O)N2[C@@H]1C[C@@H](C(=O)O)[C@H]2c1cccc(OCCO)c1`, the composite z-score was 2.26 in [1]; 2.8 in assay [6]; 2.16 in [7]; 3.24 in assay [8]; 3.69 in assay [9]; 1.63 in assay [10]. Further, the z-score in assay [2] was -0.095 (inactive); in assay [3] it was 4.41 (inactive); in assay [4], 0.822 (inactive); in assay [5] it was -0.393 (inactive).
For `O=C1OCC=C[C@H]2OC34C=CCN(CCN5CCOCC5)C(=O)[C@H]3N(CCCO)C(=O)[C@@H]4[C@@H]12` (stereo not given in full), the composite z-score in [1] was -0.418; in assay [6], 0.212; in assay [7] it was -0.128; in assay [8] it was 0.267; in assay [9], 0.156; in assay [10], 1. The z-score in [2] was -2.3 (inactive); in [3] it was -0.0222 (inactive); in assay [4], 0.329 (inactive); in assay [5] it was 1.5 (inactive).
For the compound `CC(C)(C)OC(=O)CC[C@]1(C(=O)NCC(O)CO)COC(c2ccc(OCCCO)cc2)=N1` (stereo not given in full), the composite z-score in [1] was -0.05; in assay [6], 0.873; in [7], -0.003; in assay [8], 0.746; in assay [9], 2.65; in [10], -1.31. Besides, the z-score was -0.0229 (inactive) in assay [2], -0.904 (inactive) in assay [3], -0.412 (inactive) in assay [4] and -0.0431 (inactive) in assay [5].
`Cc1ccc(C(C)CC(O)C2C=CC3C(=O)N(c4ccccc4)C(=O)C3N2Nc2ccc([N+](=O)[O-])cc2)o1` (stereo not given): the composite z-score in [1] was 0.354; in [6] it was 1.71; in assay [7], -0.0131; in assay [8], -0.344; in assay [9], 0.222; in [10], 0.442. The z-score is -0.344 (inactive) in assay [2], -0.99 (inactive) in assay [3], 0.136 (inactive) in assay [4] and 0.812 (inactive) in [5].
As to `COc1ccc(CCNC(=O)[C@@]2(Sc3ccc(C)cc3)CC(=O)N(C3CCCCC3)[C@@H]2c2ccc(CO)cc2I)cc1`, the composite z-score in [1] amounted to 0.843; in assay [6], 0.422; in assay [7], 0.0391; in assay [8] it was 0.333; in [9], 0.789; in [10], 0.855. Moreover, the z-score in assay [2] was -2.23 (inactive); in [3] it was -0.382 (inactive); in assay [4], -0.168 (inactive); in assay [5], 1.19 (inactive).
Turning to `CC(CO)N1C(=O)[C@@H]2C3C(=O)OCCC/C=C\[C@H]3OC23C=CCN(c2ccc4ccccc4c2)C(=O)[C@@H]13` (stereo not given in full), the composite z-score in assay [1] is -0.632; in assay [6] it was -0.342; in [7], -0.0719; in [8], -1.72; in assay [9], -1.03; in assay [10] it was -0.256. For the same compound, the z-score in assay [2] was 0.645 (inactive); in [3], -1.02 (inactive); in assay [4] it was -0.0737 (inactive); in assay [5], 0.156 (inactive).
For `O=C1C[C@]2(c3ccc([N+](=O)[O-])cc3)C(=O)N(CCN3CCOCC3)c3cc(CO)ccc3[C@H]2N1C1CCCCC1`, the composite z-score in [1] is -0.179; in [6] it was -0.834; in assay [7] it was -0.0021; in [8] it was -0.489; in [9], -0.517; in assay [10] it was -0.132. The z-score in assay [2] is -2.16 (inactive); in assay [3] it was -0.02 (inactive); in assay [4] it was -0.322 (inactive); in assay [5], 0.254 (inactive).
Take `O=C1O[C@@H](c2ccccc2)[C@@H](c2ccccc2)N2[C@@H](c3ccc(OCCO)cc3)[C@]3(C(=O)Nc4ccccc43)[C@@H](C(=O)NC[C@H](O)c3ccccc3)[C@H]12`: the composite z-score in assay [1] worked out at 0.0635; in assay [6], 0.146; in [7], 0.0561; in assay [8], 0.437; in assay [9] it was 0.14; in assay [10], 0.95. Also, the z-score in [2] is -1.19 (inactive); in assay [3], -0.388 (inactive); in assay [4], -0.606 (inactive); in [5] it was 2.97 (inactive).
For the compound `C=CCNC(=O)[C@H]1[C@@H]2C(=O)O[C@@H](c3ccccc3)[C@@H](c3ccccc3)N2[C@@H](c2ccc(OCCO)cc2)[C@]12C(=O)Nc1ccc(C#CC3=CCCCC3)cc12`, the composite z-score in assay [1] was 0.722; in [6], 0.376; in assay [7], -0.0136; in assay [8], 0.127; in assay [9], 0.578; in assay [10], 1.54. Moreover, the z-score was -4.45 (inactive) in [2], 0.334 (inactive) in [3], 0.775 (inactive) in [4] and -0.267 (inactive) in [5].
For `C=CCNC(=O)[C@H]1[C@@H]2C(=O)O[C@@H](c3ccccc3)[C@@H](c3ccccc3)N2[C@@H](c2ccccc2OCCO)[C@]12C(=O)Nc1ccc(C#CC3=CCCCC3)cc12`, the composite z-score in assay [1] was 0.291; in assay [6], 0.0808; in assay [7], 0.0074; in assay [8], 1.23; in assay [9], 1.14; in assay [10] it was 1.61. Further, the z-score in [2] was -6.47 (inactive); in assay [3] it was 1.64 (inactive); in assay [4] it was 0.484 (inactive); in [5], 1.05 (inactive).
Regarding `CC(C)C[C@@H]1NC(=O)[C@@H]2C[C@H](C(=O)NCCCCCN)[C@H](c3cccc(OCCO)c3)N2C1=O`, the composite z-score in [1] is 0.794; in [6], 1.05; in assay [7] it was -0.0736; in assay [8], 0.941; in [9], 0.919; in assay [10], 1.05. In addition, the z-score in [2] was -0.542 (inactive); in assay [3], -1.64 (inactive); in [4] it was 0.0043 (inactive); in [5], 0.442 (inactive).
